dFosB act: mouse delta FosB homodimer activation. AID 493131. P13346. 340,000 compounds, 0.99% hits. activation, % at 25 µM. purified delta FosB, TAMRA-CDK5 oligo fluorescence polarization; percent of positive-control signal above neutral wells;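 active = mean activation above about 17%, with every replicate also reaching it, limit read from the data, passing the limit was not always enough; inconclusive = only one of the two conditions met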
INS-1E GSIS act: GLuc luminescence reporter in INS-1E cells, primary screen for activators of glucose-dependent secretion of insulin | INS-1E GLuc reporter insulin secretion, 2-3 h | activation, % at 16.6 µM | 370,000 compounds, 0.61% hits | AID 743287;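 active = lowest replicate activation of at least 40%, so every replicate reaches that level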
DENV2 CPE rescue: inhibitors of DENV2 cytopathic effect; 350,000 compounds, 1.7% hits; DENV2-infected cells, cytopathic effect rescue, plate reader; CPE inhibition, % at 9.99 µM; in the data active = CPE inhibition above about 20%, passing the limit was not always enough; inconclusive = no clear call, values can overlap the other calls; tested in BHK-21 cells
RAD54 inh: RAD54 (human) branch migration inhibition. Q92698. inhibition, % at 10.4 µM. 360,000 compounds, 0.14% hits. RAD54 Holliday junction branch migration, FAM/BHQ fluorescence;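 active = mean normalized replicate activity at least 40 and at least half of replicates scoring 40 or more; inconclusive = only one of the two criteria met; inactive = mean below 40 and under half of replicates reaching 40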;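 note: inhibitors cause a drop in the FAM fluorescence signal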
MLL AF4-AF9 inh: inhibitors of human MLL-AF4/AF9 interaction. inhibition, % at 10 µM. 350,000 compounds, 0.47% hits. AlphaScreen, biotin-AF4 peptide binding to FLAG-AF9. P42568;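 active = every replicate reaching a set inhibition limit, whatever the replicate mean, cut at about 25% in these data; inconclusive = mean inhibition reaches that limit but some replicates miss it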
RAD52 anneal inh: blocks human RAD52 DNA annealing; inhibition, % at 18.7 µM; P43351; recombinant RAD52 DNA annealing, FRET fluorescence; 360,000 compounds, 0.46% hits; AID 651710;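 active = every replicate showing at least 50% inhibition; inconclusive = mean inhibition at least 50% but not in every replicate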
Target sequence (P43351 whole entry, looked up): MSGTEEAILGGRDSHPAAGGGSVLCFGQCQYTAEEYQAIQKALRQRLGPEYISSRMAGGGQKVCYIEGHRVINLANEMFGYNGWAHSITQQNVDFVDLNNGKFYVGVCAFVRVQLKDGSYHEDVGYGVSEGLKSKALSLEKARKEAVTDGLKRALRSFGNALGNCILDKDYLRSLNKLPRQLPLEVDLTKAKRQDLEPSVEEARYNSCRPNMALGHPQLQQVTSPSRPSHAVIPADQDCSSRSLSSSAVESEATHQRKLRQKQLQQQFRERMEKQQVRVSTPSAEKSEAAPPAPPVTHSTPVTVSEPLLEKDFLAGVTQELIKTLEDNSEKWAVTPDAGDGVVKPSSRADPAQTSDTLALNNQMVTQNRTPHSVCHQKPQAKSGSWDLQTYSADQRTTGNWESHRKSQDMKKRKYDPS
Numbers stand for hits; . = inactive; ? = inconclusive; / = no result shown; ! = not active in a repeat. Hits are enriched below; roughly 3.1% of the tested compounds scored in any of these assays.

SMILES | dFosB act | INS-1E GSIS act | DENV2 CPE rescue | RAD54 inh | MLL AF4-AF9 inh | RAD52 anneal inh
CCOC(=O)[C@H]1[C@H]2COc3ccc(Cl)cc3[C@@H]2N2C(=O)c3ccc(Cl)cc3NC(=O)[C@@]12C | . | . | 52 | . | . | .
C[C@H](CO)N1C[C@H](C)[C@H](CN(C)Cc2ccc(C(=O)O)cc2)Oc2ccc(N(C)C)cc2C1=O | / | . | / | / | / | /
CN1/C(=C/c2cccc[n+]2C)Sc2ccccc21 | . | . | . | 62 | . | .
O=C(NC1CCCCC1)[C@@H]1[C@@H](CO)[C@@H]2Cn3c(cccc3=O)[C@@H]2N1CCc1ccccc1 | / | . | . | . | . | .
COCCOC(=O)C1=C(C)NC(=O)N(C(C)=O)C1c1ccc(Cl)cc1 (stereo unspecified) | . | 55.7 | / | . | / | /
Cc1ccc(-c2[nH]c(-c3ccc(C(=O)O)cc3)nc2-c2ccccc2)cc1 | . | . | / | / | . | .
CC1=NN(C(N)=S)C(=O)C1N=Nc1ccccc1C (stereo unspecified) | . | 65 | / | . | / | /
CCCCCCN(C(=O)CCCCCN1C(=O)NC(c2ccc(-c3ccccc3)cc2)C(C(=O)OCc2ccccc2)=C1C)C(C(=O)NCCCC)c1ccccn1 (stereo unspecified) | / | . | 23.2 | / | / | .
COc1cccc(NC(=O)CN(C)C(=O)c2cccc(NS(=O)(=O)c3ccccc3)c2)c1 | . | . | . | . | . | .
S=C(NCCCN1CCOCC1)N1CCN(c2nc(-c3ccccc3)cs2)CC1 | . | . | ? | . | . | .
Cc1c(O)c(CN2CCCCC2)cc2c3c(c(=O)oc12)CCC3 | . | / | / | . | / | /
COc1cccc(C(=O)Nc2ccc3c(c2)C(=O)N(C)[C@@H]2CC[C@H](CC(=O)NCc4ccccc4F)O[C@@H]2CO3)c1 | / | . | / | . | . | .
CCN(CC)CCNC(=O)c1ccc(NC(=O)Cc2ccc(OC)c(S(=O)(=O)N3CCOCC3)c2)cc1 | . | . | 40 | . | . | .
COc1ccc(NC(=O)Nc2ccc3c(c2)C(=O)N([C@@H](C)CO)C[C@@H](C)[C@@H](CN(C)Cc2ccccc2)OCCCC[C@@H](C)O3)cc1 | / | . | . | . | . | 53.3
C[C@H](CO)N1C[C@H](C)[C@H](CN(C)Cc2ccccc2)Oc2ccc(N(C)C)cc2C1=O | / | . | . | . | . | .
CCOc1cc(C(=O)N(C)CC(=O)Nc2cccc3ccccc23)ccc1OC | . | 56.6 | 41.6 | / | . | .
Cc1noc(C)c1S(=O)(=O)Nc1ccc2c(c1)C(=O)N([C@H](C)CO)C[C@H](C)[C@H](CN(C)Cc1ccc(C(=O)Nc3ccccc3N)cc1)O2 | / | . | 24 | / | . | .
CC[C@]12c3[nH]c4cc(CCC(=O)N(C)C)ccc4c3CCN1C(=O)[C@@H](CC(=O)NCCC1=CCCCC1)C[C@@H]2C(=O)N1CCN(C(=O)c2ccco2)CC1 | . | . | 25 | . | . | .
COc1ccc(NC(=O)N2CCCCN3[C@@H](CO)[C@@H](c4ccc(C#Cc5ccccc5)cc4)[C@@H]3C2)cc1 | / | / | . | . | . | 96.6
O=C(c1ccc2c(c1)OCO2)N1CCC(Cc2ccccc2)CC1 | . | . | 25 | / | . | .
CN(CCCC1CCCC1)C(=O)CCc1nnc(-c2ccccc2)o1 | . | . | . | . | 48 | .
C[C@@H]1CCCCO[C@H](CN(C)C(=O)Nc2ccc3c(c2)OCO3)[C@H](C)CN([C@H](C)CO)C(=O)c2cc(NC(=O)c3ccccc3)ccc2O1 | / | . | . | . | . | .
COc1ccc(-c2cc3nc(-c4ccccc4)cc(N4CCN(C(=O)c5ccccc5)CC4)n3n2)cc1 | / | . | . | / | . | .
Cc1ccc(O)c(-c2cc(C(=O)Nc3ccc(S(=O)(=O)N4CC(C)OC(C)C4)cc3)[nH]n2)c1 (stereo unspecified) | . | / | / | . | / | /
CC(C)OC(=O)N(C)C[C@H]1OCc2cnnn2CCCC(=O)N([C@H](C)CO)C[C@@H]1C | / | . | 28.5! | . | . | .
SMILES | dFosB act | INS-1E GSIS act | DENV2 CPE rescue | RAD54 inh | MLL AF4-AF9 inh | RAD52 anneal inh
C[C@@H]1CN([C@H](C)CO)C(=O)c2cc(NC(=O)CCC(F)(F)F)ccc2O[C@H]1CN(C)Cc1ccc(C(=O)Nc2ccccc2N)cc1 | / | . | 20.3 | / | . | .
CNC(=O)C[C@@H]1CC[C@@H]2[C@H](COC[C@H](O)CN2C(=O)c2ccccn2)O1 | / | . | 69 | . | . | .
Cc1cccc(C2N=C(N)Nc3nc4ccccc4n32)c1 (stereo unspecified) | . | 56 | . | / | . | .
O=C(Nc1cccc(Cl)c1)N[C@H]1CC[C@@H](CCNC(=O)C2CCC2)O[C@@H]1CO | / | . | . | . | . | .
O=C(CNC(=O)c1ccco1)N/N=C/c1ccc(C(=O)O)cc1 | . | 48 | . | . | . | .
Cc1ccc(/C=C\c2nccc3c2[nH]c2ccccc23)cc1 | 42 | . | / | . | . | .
COc1ccc2c3c([nH]c2c1)[C@H](CO)N(C(=O)c1ccncc1)CC31CCN(C(=O)CC2CC2)CC1 | / | . | . | / | . | .
O=C(CCN1CCCCC1)N[C@@H]1CC[C@H](CCNS(=O)(=O)c2ccc(F)cc2)O[C@@H]1CO | / | . | . | . | . | .
CN(C)C(=O)C[C@@H]1C[C@@H]2c3cc(NC(=O)Cc4ccncc4)ccc3O[C@@H]2[C@H](CO)O1 | / | . | . | . | . | .
C[C@@H]1CN([C@@H](C)CO)C(=O)c2cc(NC(=O)CCC(F)(F)F)ccc2O[C@@H]1CN(C)S(=O)(=O)c1cn(C)cn1 | / | . | . | . | . | .
COc1ccc(/C=C/c2nnc(NC(=O)C(C)(C)C)s2)cc1 | . | . | 70 | / | / | .
Cc1csc(NC(=O)CN2C(=O)COc3ccc(Cl)cc32)n1 | 28.9 | . | . | . | . | .
CCCCn1c(O)c(/C=C2\C=NN=C2c2ccccc2)sc1=S | . | 119 | / | . | / | /
COc1cccc(-c2ccc([C@H]3[C@@H](CO)N4CCCCN(C(=O)c5ccc6c(c5)OCO6)C[C@H]34)cc2)c1 | / | . | . | . | . | .
CN1CCN(CC(O)COc2ccccc2)CC1 (stereo unspecified) | . | . | . | . | . | .
C[C@H]1CN([C@@H](C)CO)C(=O)c2cccc(NC(=O)C3CCCCC3)c2O[C@@H]1CN(C)Cc1ccc(Cl)c(Cl)c1 | / | . | . | . | . | .
CCCNC(=O)C(Cc1ccc(I)cc1)NC(=O)c1ccc(C#N)cc1 (stereo unspecified) | . | / | 32.8 | . | . | .
C[C@@H]1CCCCO[C@@H](CN(C)C(=O)Nc2ccc(F)cc2)[C@H](C)CN([C@@H](C)CO)C(=O)c2cc(NS(=O)(=O)c3cccs3)ccc2O1 | / | . | . | . | . | .
C[C@@H]1CN([C@H](C)CO)C(=O)c2cc(NC(=O)c3ccncc3)ccc2O[C@@H](C)CCCCO[C@H]1CN(C)S(=O)(=O)c1ccccc1 | / | . | . | . | . | .
